Experimental findings from PubChem BioAssay are described below.

The term inhibition denotes the relative decrease from the control value, in per cent.

Test [1] concerns the target NAD(+) hydrolase SARM1 (Homo sapiens) (UniProt Q6SZW1). Nature of the test: blocking NAD cleavage by SARM1 SAM-TIR – cell lysate, NAD-Glo luminescence (AID 1508614;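 active = compound whose remaining NAD level is above about 45 nM, limit read from the data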;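 note: higher remaining NAD means stronger inhibition of SARM1 NADase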). The note with it: SAM-TIR HEK293T lysate NADase, at 1 µM, stronger effect = higher value.
Test [2] has as its target Mitogen-activated protein kinase 7 (Homo sapiens) (UniProt Q13164). Nature of the test: Gal4-ERK5 driven luciferase induction – cell-based, HTS, primary screen (AID 1508626;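 active = luciferase signal above three times the same-plate solvent-only control wells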;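 note: luciferase driven by Gal4-ERK5 fusion binding five Gal4 sites before minimal TATA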). The following applies: HeLa Gal4-ERK5 transactivation, 18 h, at 5 µM, stronger effect = higher value.
The nature of test [3]: growth inhibition, single agent or in combination, cell-based, chromothripsis tumors, cisplatin or BGB combos (AID 1671449).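 Note: cells exposed for 96 hours; 0% = vehicle DMSO and 100% = killing by high DMSO.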 The following applies: LFS_MB_P medulloblastoma cells.
Test [4] is described as follows: growth inhibition, single agent and combos, cell-based, chromothripsis tumors, cisplatin or BGB combos (AID 1671450).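 Note: cells exposed to compound for four days; 0% = vehicle DMSO and 100% = cell killing by high DMSO.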 The note with it: HDN33 neuroblastoma cells, stronger effect = higher value.
The nature of test [5]: growth inhibition, single agents and combos, ICB984, cell-based, cisplatin or BGB combos, synergistic combos for chromothripsis tumors (AID 1671451; call rule not given here;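 note: cells exposed for 96 hours before readout; 0% = vehicle DMSO and 100% = killing by high DMSO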). The following applies: ICB984 medulloblastoma cells, drug combinations, stronger effect = higher value.
Test [6] in a line: growth inhibition, single agents and combos, LFS_MB_1R, cell-based, cisplatin or BGB combos, synergistic combos for chromothripsis tumors (AID 1671452).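 Note: cells exposed for 96 hours before readout.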 The following applies: LFS_MB_1R medulloblastoma cells, stronger effect = higher value.
A short description of test [7]: growth inhibition, single agents and combos, HTB85, cell-based, BGB or cisplatin IC20 combos, synergistic combos for chromothripsis tumors (AID 1671453).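 Note: cells exposed for 96 hours before readout; 0% = vehicle DMSO and 100% = high DMSO killing control.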 The following applies: HTB85 osteosarcoma cells, drug combinations, stronger effect = higher value.
The nature of test [8]: growth inhibition, single agents and combos, CRL2098, cell-based, BGB or cisplatin IC20 combos, synergistic combos for chromothripsis tumors (AID 1671454).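 Note: cells exposed for 96 h before readout; 0% = vehicle DMSO and 100% = killing by high DMSO.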 The note with it: CRL2098 osteosarcoma cells, drug combinations, stronger effect = higher value.
Test [9] in a line: growth inhibition, single agents and combos, HD-MB03, cell-based, BGB or cisplatin IC20 combos, synergistic combos for chromothripsis tumors (AID 1671455; in the data active = inhibition above about 83%;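 note: 0% = vehicle DMSO and 100% = high DMSO as cytotoxic control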). The note with it: HD-MB03 medulloblastoma cells, stronger effect = higher value.
Test [10] can be described thus: growth inhibition, single agents and combos, UWB1.289, cell-based, BGB or cisplatin combos, synergistic combos for chromothripsis tumors (AID 1671456).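 Note: cells exposed to compound for four days; 0% = vehicle DMSO and 100% = killing by high DMSO.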 The following applies: UWB1.289 ovarian carcinoma cells, stronger effect = higher value.
The nature of test [11]: growth inhibition, single agents and combos, LFS_MB_2R, cell-based, cisplatin combos, synergistic combos for chromothripsis tumors (AID 1671457).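 Note: cells exposed to compound for four days before readout.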 The note with it: LFS_MB_2R medulloblastoma cells, stronger effect = higher value.
Test [12] is described as follows: growth inhibition, MDA-MB-436, cell-based, BGB or cisplatin combos, synergistic combos for chromothripsis tumors (AID 1671458; call rule not given here;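 note: cells exposed for 96 hours; 0% = vehicle DMSO and 100% = killing by high DMSO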). The following applies: MDA-MB-436 breast carcinoma growth inhibition, drug combinations, stronger effect = higher value.
A short description of test [13]: UWB1.289_BRCA1 ovarian cancer growth, cell-based, BGB or cisplatin combinations (AID 1671459). The note with it: UWB1.289 BRCA1 ovarian carcinoma, drug combinations, stronger effect = higher value.
Test [14] in a line: drug combination toxicity in non-malignant astrocytes – cell-based, BGB or cisplatin IC20 combos, cytotoxicity control for chromothriptic childhood tumor combination screen (AID 1671460).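 Note: cells exposed to compounds for 96 hours before viability readout; 0% = vehicle and 100% = killing control.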 The note with it: Human astrocytes, viability inhibition, drug combinations, at 0.5 µM, stronger effect = higher value.
The nature of test [15]: BT084 cell growth, single and combined drugs, ICGC_MB145, cisplatin and BGB IC40 combos (AID 1671461).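 Note: cells exposed to drugs for 96 hours; 0% = vehicle DMSO and 100% = high DMSO full killing control.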 The following applies: BT084 medulloblastoma cells, drug combinations, stronger effect = higher value.
A short description of test [16]: RCMB18 cell growth, single agent and combined, cisplatin and BGB IC40 combos (AID 1671462).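 Note: cells exposed to compound for four days.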 The note with it: RCMB18 medulloblastoma cells, stronger effect = higher value.
Test [17] in a line: CRL1545 cell growth, single agent and combined, cisplatin and BGB IC20 combos (AID 1671464).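 Note: cells exposed to compound for 96 hours before readout; 0% = vehicle DMSO and 100% = high DMSO killing control.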 The note with it: CRL1545 osteosarcoma cells, stronger effect = higher value.
Test [18] can be described thus: galactose survival enhancers in mitochondrial complex I cybrids – cell-based, galactose medium, ATP luminescence, primary screen (AID 1645843;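 active = z-score of at least 1.8 in each of two replicates, scored against plate mean and spread of sample wells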;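 note: positive z means more ATP and so rescue of galactose-driven cybrid death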). The note with it: complex I mutant cybrid cells, 72 h, stronger effect = higher value.
The mark [19] stands for this setting: at 0.5 µM, stronger effect = higher value.
Setting [20] is: measured here: combination with BGB IC20, at 0.005 µM.
Setting [21] is: measured here: combination with BGB IC40, at 0.005 µM.
The mark [22] stands for this setting: measured here: combination with BGB IC40, at 0.05 µM.
Where [23] appears, read: measured here: combination with cisplatin, at 0.5 µM, stronger effect = higher value.
Where [24] appears, read: measured here: combination with cisplatin, at 5 µM, stronger effect = higher value.
[25] abbreviates: measured here: with BGB IC20 combination, at 0.5 µM.
Setting [26] is: measured here: with cisplatin IC20 combination, at 0.5 µM.
Where [27] appears, read: measured here: 5 uM single agent, at 5 µM.
[28] abbreviates: measured here: combination with cisplatin, at 0.5 µM.
Setting [29] is: measured here: combination with cisplatin, at 5 µM.
The mark [30] stands for this setting: measured here: with BGB IC20, at 0.5 µM.
[31] abbreviates: measured here: with BGB IC20, at 5 µM.
Where [32] appears, read: measured here: with cisplatin IC20, at 0.5 µM.

“And” between values parts separate entries of the source, which are not always exact repeats. Equal entries are not always repeated. The source made the active and inactive calls. Cut-off read from the data, not from the text of the source, unless noted: active = inhibition above about 80%; inactive = the rest.

Sequence of NAD(+) hydrolase SARM1 (Homo sapiens) (Q6SZW1 whole entry, looked up, the tested form may be a part): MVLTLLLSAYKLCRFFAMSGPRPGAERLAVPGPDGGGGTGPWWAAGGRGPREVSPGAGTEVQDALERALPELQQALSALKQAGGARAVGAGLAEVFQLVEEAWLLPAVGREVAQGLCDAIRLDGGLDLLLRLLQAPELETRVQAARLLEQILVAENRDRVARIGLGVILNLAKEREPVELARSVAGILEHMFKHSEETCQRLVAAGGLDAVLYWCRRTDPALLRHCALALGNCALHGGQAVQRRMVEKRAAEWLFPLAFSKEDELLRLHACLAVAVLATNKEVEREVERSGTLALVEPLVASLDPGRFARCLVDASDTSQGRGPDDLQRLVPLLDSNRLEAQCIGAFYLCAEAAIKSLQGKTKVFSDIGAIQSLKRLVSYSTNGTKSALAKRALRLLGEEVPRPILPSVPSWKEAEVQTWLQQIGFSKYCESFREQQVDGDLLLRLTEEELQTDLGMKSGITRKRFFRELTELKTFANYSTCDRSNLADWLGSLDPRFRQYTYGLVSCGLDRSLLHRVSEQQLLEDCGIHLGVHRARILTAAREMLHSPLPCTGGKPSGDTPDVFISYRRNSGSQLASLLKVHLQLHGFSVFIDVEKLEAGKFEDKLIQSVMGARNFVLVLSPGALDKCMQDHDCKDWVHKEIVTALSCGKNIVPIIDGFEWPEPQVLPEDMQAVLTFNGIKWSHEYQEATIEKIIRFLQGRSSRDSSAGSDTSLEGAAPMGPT
Sequence of Mitogen-activated protein kinase 7 (Homo sapiens) (Q13164 whole entry, looked up, the tested form may be a part): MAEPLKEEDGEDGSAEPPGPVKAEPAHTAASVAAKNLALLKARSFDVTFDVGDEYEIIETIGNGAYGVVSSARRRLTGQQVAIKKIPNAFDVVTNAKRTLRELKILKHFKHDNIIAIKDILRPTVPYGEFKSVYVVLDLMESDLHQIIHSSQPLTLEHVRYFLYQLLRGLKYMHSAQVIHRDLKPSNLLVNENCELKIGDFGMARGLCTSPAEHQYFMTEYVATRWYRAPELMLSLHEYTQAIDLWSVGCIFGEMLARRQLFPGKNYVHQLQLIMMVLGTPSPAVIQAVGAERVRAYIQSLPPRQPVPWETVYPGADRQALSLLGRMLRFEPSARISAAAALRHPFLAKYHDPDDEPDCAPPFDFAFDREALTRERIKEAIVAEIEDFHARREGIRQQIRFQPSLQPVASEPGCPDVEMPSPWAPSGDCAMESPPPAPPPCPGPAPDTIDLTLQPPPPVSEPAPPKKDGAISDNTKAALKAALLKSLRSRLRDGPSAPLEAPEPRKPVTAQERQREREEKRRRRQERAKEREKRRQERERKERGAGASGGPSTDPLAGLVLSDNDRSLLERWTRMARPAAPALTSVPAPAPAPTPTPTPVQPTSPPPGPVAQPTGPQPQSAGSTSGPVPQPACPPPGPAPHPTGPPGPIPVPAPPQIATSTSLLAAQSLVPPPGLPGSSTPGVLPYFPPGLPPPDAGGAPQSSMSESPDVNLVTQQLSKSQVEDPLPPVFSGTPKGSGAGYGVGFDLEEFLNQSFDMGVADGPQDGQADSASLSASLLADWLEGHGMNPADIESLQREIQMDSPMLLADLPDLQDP

Consider `Nc1nc(=S)c2[nH]cnc2[nH]1`, for which the remaining NAD in test [1] is 10 nM (inactive). Also, the luciferase signal in test [2] was 52 AU (inactive). In addition, the inhibition in test [3] (setting [19]) was -26.3% (inactive); in test [3] (setting [20]), -7.21%; in test [3] (setting [21]), -35.9%; in [3] (setting [22]) it was -9.84%; in test [3] (setting [23]), -38.8%; in test [3] (setting [24]), -43.8%. Also, the inhibition in [4] (BGB combo, at 5 µM) was 73.6%; in test [4] (at 0.5 µM), 33.6% (inactive); in test [4] (cisplatin combo, at 5 µM), 70.5%; in [4] (setting [25]), 23.3%; in test [4] (setting [26]), 18.7%; in test [4] (single agent, at 5 µM), 80.7%. Further, the inhibition in test [5] (BGB IC20 combo, at 0.005 µM) was -12.4%; in test [5] (BGB IC40 combo, at 0.005 µM) it was -52.4%; in test [5] (BGB IC40 combo, at 0.05 µM) it was -32.5%; in [5] (at 0.5 µM), -36% (inactive); in test [5] (cisplatin combo, at 0.05 µM) it was -37.7%; in [5] (cisplatin combo, at 0.5 µM), -55.5%. For the same compound, the inhibition was -19.8% in [5] (cisplatin combo, at 5 µM); -9.37% in test [5] (setting [27]); -22.2% (inactive) in [6] (at 0.5 µM); 5.91% in test [6] (setting [22]); -61.3% in test [6] (setting [28]); -34.3% in [6] (setting [29]). Besides, the inhibition is 1.06% (inactive) in test [7] (at 0.5 µM); 3.8% in [7] (setting [30]); 46% in test [7] (setting [31]); -7.75% in [7] (setting [32]); 16.3% in [7] (measured here: with cisplatin IC20, at 5 µM); 52.5% in test [7] (single agent, at 5 µM). The inhibition in [8] (at 0.5 µM) is -31.6% (inactive); in test [8] (measured here: combination with BGB at IC20, at 0.5 µM) it was -18.7%; in test [8] (measured here: combination with cisplatin at IC20, at 0.5 µM) it was -26.5%; in test [9] (at 0.5 µM), -3.75% (inactive); in test [9] (measured here: combo with BGB at IC20, at 0.5 µM), -3.35%; in test [9] (measured here: combo with cisplatin at IC20, at 0.5 µM), -7.29%. Also, the inhibition in test [10] (at 0.5 µM) was 63.1% (inactive); in test [10] (measured here: inhibition with BGB combination, at 0.05 µM), -17.4%; in test [10] (measured here: inhibition with cisplatin combination, at 0.05 µM), -1.37%; in test [11] (at 0.5 µM), -15.5% (inactive); in test [11] (setting [28]), -18.2%; in test [11] (setting [29]) it was -6.5%. In addition, the inhibition in test [12] (at 0.5 µM) is 15.1% (inactive); in test [12] (measured here: BGB combination, at 0.5 µM) it was 4.09%; in test [12] (measured here: BGB combination, at 5 µM) it was 52.8%; in [12] (measured here: cisplatin combination, at 0.5 µM), 11.9%; in [12] (measured here: cisplatin combination, at 5 µM), 66.7%; in test [13] (BGB combination, concentration series, at 5 µM), 113%. In addition, the inhibition was 63.6% (inactive) in test [13] (at 0.5 µM); 110% in [13] (cisplatin combination, concentration series, at 5 µM); 4.77% (inactive) in test [14]; -3.14% in [14] (measured here: combo with BGB IC20); 8.25% in test [14] (measured here: combo with cisplatin IC20); -17.7% (inactive) in test [15] (at 0.5 µM). For the same compound, the inhibition in test [15] (cisplatin combination, at 0.5 µM) is -11.9%; in test [15] (cisplatin combination, at 5 µM), 0.406%; in test [15] (measured here: BGB IC40 combination 0.05 uM, at 0.05 µM), 0.063%; in test [15] (single agent, at 5 µM) it was 26.6%; in [16] (at 0.5 µM) it was -16.7% (inactive); in test [16] (cisplatin combo, at 5 µM), -5.08%. Also, the inhibition in [16] (measured here: BGB IC40 combination, at 0.05 µM) is -23.1%; in [16] (setting [28]), 12.6%; in [16] (single agent, at 5 µM) it was -10.3%; in [17] (at 0.5 µM), -1.16% (inactive); in test [17] (setting [25]) it was -1.16%; in [17] (setting [26]), -1.16%. Besides, the inhibition in test [17] (single agent, at 0.05 µM) was -14.2%; in [17] (single agent, at 5 µM) it was 77.7%.

As to `CCCOc1ccccc1-c1nc2n[nH]nc2c(=O)[nH]1`, the remaining NAD in [1] is 10 nM (inactive). Besides, the z-score in test [18] is 0.78 (inactive) and -0.305 (inactive) and 1.09 (inactive).

With `Cc1scc2c1N(C(=O)CN1CCN(C)CC1)c1ccccc1NC2=O`, in test [1], the remaining NAD is 10 nM (inactive). Further, in test [18], the z-score was 0.33 (inactive) and 0.02 (inactive) and 0.68 (inactive).

On to `CNC[C@H](O)[C@@H](O)[C@H](O)[C@H](O)CO`, for which the remaining NAD in [1] was 10 nM (inactive). Besides, the z-score in test [18] was 0.835 (inactive).

Regarding `OC[C@H]1O[C@@H](Oc2ccc(O)cc2)[C@H](O)[C@@H](O)[C@@H]1O`, the luciferase signal in test [2] was 48 AU (inactive).

For `CC1(C)O[C@H]2CC(=O)OC[C@]23[C@H]2CC[C@@]4(C)[C@H](c5ccoc5)OC(=O)[C@H]5O[C@]54[C@]2(C)C(=O)C[C@@H]13`, in [2], the luciferase signal was 80 AU (inactive).

With `O=NN(CCCl)C(=O)NC1CCCCC1`, the remaining NAD in [1] was 10 nM (inactive). For the same compound, the z-score in test [18] was -0.495 (inactive). The inhibition in test [3] (setting [19]) was -24.1% (inactive) and -26.9% (inactive); in [3] (setting [20]), -12.9% and -1.3%; in test [3] (setting [21]), -38% and -34.1%; in test [3] (setting [22]) it was -45.8% and -16.7%; in test [3] (setting [23]) it was -40% and -38.1%; in [3] (setting [24]), -6.56% and -25.7%. Moreover, the inhibition in test [4] (BGB combo, at 5 µM) is -29.5% and -15.3%; in test [4] (at 0.5 µM), -27.8% (inactive) and -8.82% (inactive); in test [4] (cisplatin combo, at 5 µM) it was -16% and 13.3%; in test [4] (setting [25]) it was -31.2% and -14.7%; in test [4] (setting [26]) it was -22.8% and -17.6%; in test [4] (single agent, at 5 µM), -25.6% and 2.38%. Also, the inhibition in test [5] (BGB IC20 combo, at 0.005 µM) is -12.5% and 2.61%; in [5] (BGB IC40 combo, at 0.005 µM) it was -25.1% and -35.2%; in test [5] (BGB IC40 combo, at 0.05 µM) it was -15.4% and -60.7%; in test [5] (at 0.5 µM), -38.4% (inactive) and -29.6% (inactive); in test [5] (cisplatin combo, at 0.05 µM) it was -18.7% and -67%; in [5] (cisplatin combo, at 0.5 µM) it was -33.8% and -42.1%. Also, the inhibition in [5] (cisplatin combo, at 5 µM) is -56.7% and -19.2%; in test [5] (setting [27]), -34.3% and -15.2%; in test [6] (at 0.5 µM), -15.1% (inactive) and -17.6% (inactive); in test [6] (setting [22]), -47.7% and -29.7%; in test [6] (setting [28]) it was -17.2% and -26.3%; in test [6] (setting [29]) it was -19.8% and 0.28%. Also, the inhibition in test [7] (at 0.5 µM) is -14.3% (inactive) and -7.5% (inactive); in [7] (setting [30]) it was -27% and -24%; in [7] (setting [31]), -2.92% and -20.1%; in test [7] (setting [32]), -13.8% and 2.41%.
